PubChem BioAssay AID1347145 (National Center for Advancing Translational Sciences (NCATS), 2019)
Results filed as inconclusive are left out. Unmarked numbers belong to inactive results. The call rests on the fitted dose curve; in most records, active means well fitted inhibition curve with a large enough effect; inconclusive means small, poorly fitted or top-dose-only effect; inactive means no such curve, though single readings can be large or run the other way.

target: N-terminal Xaa-Pro-Lys N-methyltransferase 1 (Homo sapiens) (UniProt Q9BV86); experiment: qHTS Assay for Inhibitors of N-terminal methyltransferase 1 (NTMT1): MTaseGlo Assay Confirmatory Screen, Round 1; settings: Recombinant NTMT1, MTase-Glo SAH luminescence; series mostly up to 57.1 µM; activity change, negative = inhibition: at the top concentration
Excerpt: Assay Submitter (PI): Rong Huang Ph.D, Purdue University, West Lafayette, IN 47907 The N-terminal methytransferase 1 is the first methyltransferase that methylates protein alpha-N-amines and plays an important role in regulating cell mitosis, chromatin interactions and DNA repair. It is observed to be over-expressed in various cancer patient tissues like malignant melanoma and colorectal cancer tissues. Knockdown of NTMT1 in cancer cells causes cell mitotic defects and enhances sensitivity to DNA damaging chemotherapeutics. […] These critical cellular processes in which NTMT1 is implicated, coupled with emerging links to cellular dysfunction, strengthen the inference that NTMT1 is a compelling novel anticancer target. Progress have been made in understanding the molecular properties of NTMT1 and the biological consequences of protein alpha-N-terminal methylation, but there are no specific small molecule probes available for NTMT1 to fully characterize its MTase activity. To address this unmet need, a panel of assay is created and established to enable quantitative high-throughput screening (qHTS) for novel, potent, and selective small molecule NTMT1 inhibitors. Two orthogonal qHTS that use different reagents (ThioGlo vs. MTaseGlo) are developed for primary robotic screening against the NCATS chemical library of more than 400,000 small molecules. Identified inhibitors are reacquired, validated, and further characterized. MTaseGlo Assay is a luminescence screen that measure the activity of methyltransferases based on the reaction product S-adenosyl homocysteine (SAH). The substrate SAM is converted to SAH upon enzyme activation. MTase-Glo reagent and detection solution convert SAH to ATP and measure the light from the luciferase reaction. […] Early Translation Branch (ETB) National Center for Advancing Translational Sciences (NCATS) National Institute of Health (NIH)
Materials: NTMT1 enzyme, substrate SPKRIA, control peptide RCC1-6 is provided by the Huang laboratory. MTaseGlo Assay: In brief, 3 µL of enzyme mixture (final concentrations of 125 nM and 100 µM for NTMT1 and SAM, respectively) into all wells of a 1,536-well solid-bottom white plate (Greiner Bio One, Monroe, NC). 23 nL of DMSO or Ac-RCC1-10 (final concentration range 234 nM to 143 microM) was transferred via Wako Pin-tool (Wako Automation, Richmond, VA) and incubated (RT) for ~15 minutes. Next, 1 µL of substrate (final concentration 1 µM) or buffer was dispensed, and the reaction proceeded for 30 minutes (RT, protected from light) followed by a 1 microL addition of [5X] MTase-Glo Reagent(R). Samples were incubated (RT, protected from light) for 30 minutes to allow for SAH to be converted to ADP, followed by a 5 microL addition of [1X] MTase-Glo Detection Solution(R) to allow for ADP to be converted to ATP, which was then detected with a luciferase reaction. Samples were centrifuged for 15 seconds at 1,000 RPM's, followed by a RT incubation for 30 minutes. Plates were then read using Luminescence optics on a ViewLux detector. Data were normalized to no-enzyme (0% activity) and no-inhibitor (DMSO; 100%) controls, and the resulting percent inhibition data were fitted to a 4-parameter Hill equation using Graphpad Prism.

Sequence of N-terminal Xaa-Pro-Lys N-methyltransferase 1 (Homo sapiens) (Q9BV86 whole entry, looked up): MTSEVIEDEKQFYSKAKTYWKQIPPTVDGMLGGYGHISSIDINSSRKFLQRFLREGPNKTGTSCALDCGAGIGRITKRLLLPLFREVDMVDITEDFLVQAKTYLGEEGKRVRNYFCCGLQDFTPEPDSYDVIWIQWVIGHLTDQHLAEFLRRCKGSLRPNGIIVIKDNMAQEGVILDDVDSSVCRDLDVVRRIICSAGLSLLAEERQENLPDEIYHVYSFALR

| SMILES | activity change, negative = inhibition |
| --- | --- |
| CCNC(=O)[C@H]1O[C@@H](n2cnc3c(N)ncnc32)[C@H](O)C1O (stereo partly drawn) | -1.75% |
| Nc1ncnc2c1ncn2[C@@H]1O[C@@H]2COP(O)(=S)O[C@H]2[C@H]1O (stereo partly drawn) | 2.01% |
| Nc1ncnc2c1nc(Sc1ccc(Cl)cc1)n2[C@@H]1O[C@@H]2COP(O)(=S)O[C@H]2[C@H]1O (stereo partly drawn) | 11.2% |
| Nc1ncnc2c1ncn2[C@@H]1O[C@H](COP(=O)(O)OP(=O)(O)OP(=O)(O)O)[C@H]2OC3(O[C@H]21)C([N+](=O)[O-])=CC(=[N+]([O-])[O-])C=C3[N+](=O)[O-] (stereo partly drawn) | 481% |
| Nc1ncnc2c1ncn2[C@@H]1O[C@@H]2CO[P@](=O)(S)O[C@H]2[C@H]1O | -6.04% |
| CCN(CC)c1ncnc2c1ncn2[C@@H]1O[C@H](COP(=O)(O)OP(=O)(O)C(Br)(Br)P(=O)(O)O)[C@@H](O)[C@H]1O | 6% |
| COc1cc2nc(N3CCCN(C)CC3)nc(N(C)C3CCN(C)CC3)c2cc1OC | -10.2% |
| Nc1ncnc2c1ncn2[C@@H]1O[C@H](COP(=O)(O)CP(=O)(O)O)[C@@H](O)[C@H]1O | 4.38% |
